Data: ChEMBL document CHEMBL1961873, “Compounds: GSK PKIS; Assays: Nanosyn kinase panel” (2012)

Key:
[1] = biological target: T1, Ephrin type-B receptor 2 (Homo sapiens) (UniProt P29323); conditions: at 1 µM
T1 sequence (whole entry): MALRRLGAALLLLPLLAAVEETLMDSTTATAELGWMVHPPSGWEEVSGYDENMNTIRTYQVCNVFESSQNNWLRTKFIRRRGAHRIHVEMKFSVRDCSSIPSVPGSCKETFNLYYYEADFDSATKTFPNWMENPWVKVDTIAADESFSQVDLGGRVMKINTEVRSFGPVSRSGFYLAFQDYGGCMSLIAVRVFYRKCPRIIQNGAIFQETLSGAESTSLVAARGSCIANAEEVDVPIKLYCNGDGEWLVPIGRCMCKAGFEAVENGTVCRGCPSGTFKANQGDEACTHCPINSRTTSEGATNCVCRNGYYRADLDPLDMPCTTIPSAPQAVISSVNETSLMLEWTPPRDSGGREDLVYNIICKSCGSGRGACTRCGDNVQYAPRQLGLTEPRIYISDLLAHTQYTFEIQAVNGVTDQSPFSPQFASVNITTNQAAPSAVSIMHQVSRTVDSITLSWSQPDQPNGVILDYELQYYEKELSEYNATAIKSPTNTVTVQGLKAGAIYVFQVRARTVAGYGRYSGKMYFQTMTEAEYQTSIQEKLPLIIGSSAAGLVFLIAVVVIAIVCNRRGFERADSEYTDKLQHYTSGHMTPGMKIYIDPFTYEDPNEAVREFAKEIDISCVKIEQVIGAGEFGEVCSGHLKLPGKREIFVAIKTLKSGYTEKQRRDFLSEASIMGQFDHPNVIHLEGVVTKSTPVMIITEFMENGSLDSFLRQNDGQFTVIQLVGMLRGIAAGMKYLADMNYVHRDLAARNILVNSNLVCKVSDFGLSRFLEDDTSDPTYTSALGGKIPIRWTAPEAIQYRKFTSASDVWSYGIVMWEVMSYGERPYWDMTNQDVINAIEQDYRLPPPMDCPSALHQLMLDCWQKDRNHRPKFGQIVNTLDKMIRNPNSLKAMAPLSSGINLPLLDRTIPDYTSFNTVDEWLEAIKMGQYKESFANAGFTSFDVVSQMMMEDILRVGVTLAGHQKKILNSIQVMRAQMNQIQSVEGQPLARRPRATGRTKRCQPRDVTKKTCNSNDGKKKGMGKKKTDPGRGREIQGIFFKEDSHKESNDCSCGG

[2] = biological target: T2, Ephrin type-B receptor 3 (Homo sapiens) (UniProt P54753); conditions: at 0.1 µM
T2 sequence (whole entry): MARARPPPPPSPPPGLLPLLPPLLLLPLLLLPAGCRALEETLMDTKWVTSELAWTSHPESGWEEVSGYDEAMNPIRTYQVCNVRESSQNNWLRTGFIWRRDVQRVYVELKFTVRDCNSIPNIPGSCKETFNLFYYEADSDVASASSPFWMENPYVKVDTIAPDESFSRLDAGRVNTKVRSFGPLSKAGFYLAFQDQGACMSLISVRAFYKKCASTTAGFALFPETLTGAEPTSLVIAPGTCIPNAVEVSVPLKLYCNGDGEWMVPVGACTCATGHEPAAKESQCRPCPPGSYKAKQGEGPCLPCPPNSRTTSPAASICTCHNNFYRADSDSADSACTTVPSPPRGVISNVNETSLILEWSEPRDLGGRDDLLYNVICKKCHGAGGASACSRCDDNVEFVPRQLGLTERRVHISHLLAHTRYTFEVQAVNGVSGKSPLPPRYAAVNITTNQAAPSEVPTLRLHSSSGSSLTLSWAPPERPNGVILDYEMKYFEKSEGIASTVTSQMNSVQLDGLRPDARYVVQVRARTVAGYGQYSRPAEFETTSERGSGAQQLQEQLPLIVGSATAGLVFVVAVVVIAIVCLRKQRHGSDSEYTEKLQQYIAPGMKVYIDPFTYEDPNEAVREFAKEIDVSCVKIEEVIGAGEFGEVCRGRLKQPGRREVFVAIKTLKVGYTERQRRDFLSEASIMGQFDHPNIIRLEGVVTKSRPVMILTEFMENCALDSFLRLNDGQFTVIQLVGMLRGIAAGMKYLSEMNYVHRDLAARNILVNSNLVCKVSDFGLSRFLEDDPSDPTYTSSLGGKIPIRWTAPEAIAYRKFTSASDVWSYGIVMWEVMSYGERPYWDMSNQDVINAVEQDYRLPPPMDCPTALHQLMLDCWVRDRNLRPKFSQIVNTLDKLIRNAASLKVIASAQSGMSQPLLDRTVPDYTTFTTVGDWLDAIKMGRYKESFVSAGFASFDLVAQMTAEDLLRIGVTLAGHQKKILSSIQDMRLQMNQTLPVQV

[3] = biological target: T2, Ephrin type-B receptor 3 (Homo sapiens); conditions: at 1 µM
[4] = biological target: T3, Ephrin type-B receptor 4 (Homo sapiens) (UniProt P54760); conditions: at 0.1 µM
T3 sequence (whole entry): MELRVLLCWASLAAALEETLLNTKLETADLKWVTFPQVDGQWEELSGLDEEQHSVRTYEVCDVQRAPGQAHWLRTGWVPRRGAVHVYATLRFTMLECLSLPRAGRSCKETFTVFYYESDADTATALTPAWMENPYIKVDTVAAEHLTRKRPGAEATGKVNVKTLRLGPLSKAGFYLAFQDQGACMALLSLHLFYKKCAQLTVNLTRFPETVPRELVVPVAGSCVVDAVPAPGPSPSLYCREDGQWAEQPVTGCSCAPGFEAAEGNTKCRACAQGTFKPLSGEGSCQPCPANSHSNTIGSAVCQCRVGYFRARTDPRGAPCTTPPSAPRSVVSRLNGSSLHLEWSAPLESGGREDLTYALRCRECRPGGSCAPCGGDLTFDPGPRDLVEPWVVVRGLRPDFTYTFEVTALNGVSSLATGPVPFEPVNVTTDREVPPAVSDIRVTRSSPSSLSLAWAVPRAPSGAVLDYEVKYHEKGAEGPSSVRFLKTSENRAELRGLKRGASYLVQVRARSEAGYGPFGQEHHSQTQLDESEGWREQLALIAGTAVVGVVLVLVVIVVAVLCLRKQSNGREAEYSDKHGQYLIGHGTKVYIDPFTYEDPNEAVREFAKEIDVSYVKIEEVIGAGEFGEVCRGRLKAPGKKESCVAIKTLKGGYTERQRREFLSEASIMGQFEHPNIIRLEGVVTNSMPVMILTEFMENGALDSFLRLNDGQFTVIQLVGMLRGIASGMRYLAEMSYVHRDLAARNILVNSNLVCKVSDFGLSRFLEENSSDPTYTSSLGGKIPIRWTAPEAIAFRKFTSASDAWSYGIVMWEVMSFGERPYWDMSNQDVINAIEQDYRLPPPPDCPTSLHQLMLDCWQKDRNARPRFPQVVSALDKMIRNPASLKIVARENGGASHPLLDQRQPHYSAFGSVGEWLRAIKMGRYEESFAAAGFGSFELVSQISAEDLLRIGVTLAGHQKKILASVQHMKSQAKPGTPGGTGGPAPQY

[5] = biological target: T3, Ephrin type-B receptor 4 (Homo sapiens); conditions: at 1 µM
[6] = biological target: Receptor tyrosine-protein kinase erbB-2 (Homo sapiens) (UniProt P04626); conditions: at 0.1 µM
[7] = biological target: Receptor tyrosine-protein kinase erbB-2 (Homo sapiens) (UniProt P04626); conditions: at 1 µM
[8] = biological target: Receptor tyrosine-protein kinase erbB-4 (Homo sapiens) (UniProt Q15303); conditions: at 0.1 µM
[9] = biological target: Receptor tyrosine-protein kinase erbB-4 (Homo sapiens) (UniProt Q15303); conditions: at 1 µM
[10] = biological target: Tyrosine-protein kinase Fer (Homo sapiens) (UniProt P16591); conditions: at 0.1 µM
[11] = biological target: Tyrosine-protein kinase Fer (Homo sapiens) (UniProt P16591); conditions: at 1 µM
[12] = biological target: Tyrosine-protein kinase Fes/Fps (Homo sapiens) (UniProt P07332); conditions: at 0.1 µM
[13] = biological target: Tyrosine-protein kinase Fes/Fps (Homo sapiens) (UniProt P07332); conditions: at 1 µM
[14] = biological target: Fibroblast growth factor receptor 1 (Homo sapiens) (UniProt P11362); conditions: at 0.1 µM
[15] = biological target: Fibroblast growth factor receptor 1 (Homo sapiens) (UniProt P11362); conditions: at 1 µM
[16] = biological target: Fibroblast growth factor receptor 2 (Homo sapiens) (UniProt P21802); conditions: at 0.1 µM
[17] = biological target: Fibroblast growth factor receptor 2 (Homo sapiens) (UniProt P21802); conditions: at 1 µM
[18] = biological target: Fibroblast growth factor receptor 3 (Homo sapiens) (UniProt P22607); conditions: at 0.1 µM
[19] = biological target: Fibroblast growth factor receptor 3 (Homo sapiens) (UniProt P22607); conditions: at 1 µM
[20] = biological target: Fibroblast growth factor receptor 4 (Homo sapiens) (UniProt P22455); conditions: at 0.1 µM;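 note: values are mean percent inhibition of FGFR4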
Chain of Fibroblast growth factor receptor 4 (Homo sapiens) (P22455 22-802 limits assumed): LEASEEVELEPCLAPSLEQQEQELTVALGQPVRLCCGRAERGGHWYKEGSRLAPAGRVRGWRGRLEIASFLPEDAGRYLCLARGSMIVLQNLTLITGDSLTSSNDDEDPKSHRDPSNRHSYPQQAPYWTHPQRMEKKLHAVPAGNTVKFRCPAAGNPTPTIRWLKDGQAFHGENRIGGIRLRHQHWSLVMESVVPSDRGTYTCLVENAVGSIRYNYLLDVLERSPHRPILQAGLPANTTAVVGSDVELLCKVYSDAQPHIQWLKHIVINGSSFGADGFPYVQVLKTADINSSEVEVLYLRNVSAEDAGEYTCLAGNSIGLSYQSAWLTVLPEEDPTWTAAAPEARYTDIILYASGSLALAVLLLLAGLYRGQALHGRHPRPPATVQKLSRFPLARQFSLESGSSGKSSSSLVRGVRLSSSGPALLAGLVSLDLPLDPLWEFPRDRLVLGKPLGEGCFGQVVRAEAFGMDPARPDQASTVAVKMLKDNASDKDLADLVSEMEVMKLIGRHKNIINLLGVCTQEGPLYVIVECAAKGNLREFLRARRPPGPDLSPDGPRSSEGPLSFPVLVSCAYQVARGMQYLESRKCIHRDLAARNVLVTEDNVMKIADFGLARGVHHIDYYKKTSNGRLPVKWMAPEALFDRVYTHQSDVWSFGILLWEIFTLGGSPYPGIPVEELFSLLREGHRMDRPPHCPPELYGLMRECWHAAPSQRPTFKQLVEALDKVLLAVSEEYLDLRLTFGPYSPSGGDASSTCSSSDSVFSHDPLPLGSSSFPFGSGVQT

Chain of Tyrosine-protein kinase Fes/Fps (Homo sapiens) (P07332 whole entry): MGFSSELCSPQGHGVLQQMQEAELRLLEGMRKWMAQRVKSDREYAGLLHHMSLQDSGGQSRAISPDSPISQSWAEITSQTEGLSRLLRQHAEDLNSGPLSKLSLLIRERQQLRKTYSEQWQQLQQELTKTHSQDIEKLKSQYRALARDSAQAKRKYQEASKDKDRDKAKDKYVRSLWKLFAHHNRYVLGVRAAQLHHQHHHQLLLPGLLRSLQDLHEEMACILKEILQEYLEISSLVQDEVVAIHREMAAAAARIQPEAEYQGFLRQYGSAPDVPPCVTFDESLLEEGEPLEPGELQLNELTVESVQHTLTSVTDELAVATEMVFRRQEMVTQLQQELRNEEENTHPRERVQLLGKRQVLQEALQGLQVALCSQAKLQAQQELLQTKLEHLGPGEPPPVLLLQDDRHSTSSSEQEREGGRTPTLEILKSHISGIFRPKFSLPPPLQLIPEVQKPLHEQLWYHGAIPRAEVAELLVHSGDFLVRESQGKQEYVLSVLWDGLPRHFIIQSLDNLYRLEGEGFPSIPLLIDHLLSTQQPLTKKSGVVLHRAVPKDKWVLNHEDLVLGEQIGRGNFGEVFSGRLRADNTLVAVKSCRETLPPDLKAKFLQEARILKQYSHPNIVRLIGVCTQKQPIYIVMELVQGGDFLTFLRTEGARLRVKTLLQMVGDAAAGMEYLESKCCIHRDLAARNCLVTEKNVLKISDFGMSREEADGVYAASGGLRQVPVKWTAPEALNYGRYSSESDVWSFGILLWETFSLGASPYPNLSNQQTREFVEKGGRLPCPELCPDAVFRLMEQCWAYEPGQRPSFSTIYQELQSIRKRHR
Chain of Fibroblast growth factor receptor 2 (Homo sapiens) (P21802 22-821 limits assumed): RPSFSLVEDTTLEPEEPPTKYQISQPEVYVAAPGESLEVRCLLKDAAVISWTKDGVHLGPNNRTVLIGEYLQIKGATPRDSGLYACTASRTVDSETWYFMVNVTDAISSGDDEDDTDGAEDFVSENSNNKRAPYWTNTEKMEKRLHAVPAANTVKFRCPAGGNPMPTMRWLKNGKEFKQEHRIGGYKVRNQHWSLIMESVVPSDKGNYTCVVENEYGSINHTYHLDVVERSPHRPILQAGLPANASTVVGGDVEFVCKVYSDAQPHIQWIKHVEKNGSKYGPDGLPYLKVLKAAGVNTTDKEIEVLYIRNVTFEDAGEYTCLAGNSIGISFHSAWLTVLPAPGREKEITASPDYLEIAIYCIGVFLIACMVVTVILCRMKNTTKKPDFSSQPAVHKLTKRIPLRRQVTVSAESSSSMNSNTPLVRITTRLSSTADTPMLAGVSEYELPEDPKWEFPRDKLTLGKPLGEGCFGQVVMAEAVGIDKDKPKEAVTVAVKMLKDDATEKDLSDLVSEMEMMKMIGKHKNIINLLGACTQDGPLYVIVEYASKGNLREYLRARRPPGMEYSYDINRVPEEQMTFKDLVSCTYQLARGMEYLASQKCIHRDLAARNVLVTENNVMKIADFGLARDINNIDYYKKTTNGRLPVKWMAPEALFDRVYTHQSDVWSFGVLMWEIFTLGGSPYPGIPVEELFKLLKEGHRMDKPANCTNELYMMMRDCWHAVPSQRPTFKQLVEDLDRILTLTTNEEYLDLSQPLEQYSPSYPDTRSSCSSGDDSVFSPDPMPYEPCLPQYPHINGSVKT
Chain of Receptor tyrosine-protein kinase erbB-4 (Homo sapiens) (Q15303 whole entry): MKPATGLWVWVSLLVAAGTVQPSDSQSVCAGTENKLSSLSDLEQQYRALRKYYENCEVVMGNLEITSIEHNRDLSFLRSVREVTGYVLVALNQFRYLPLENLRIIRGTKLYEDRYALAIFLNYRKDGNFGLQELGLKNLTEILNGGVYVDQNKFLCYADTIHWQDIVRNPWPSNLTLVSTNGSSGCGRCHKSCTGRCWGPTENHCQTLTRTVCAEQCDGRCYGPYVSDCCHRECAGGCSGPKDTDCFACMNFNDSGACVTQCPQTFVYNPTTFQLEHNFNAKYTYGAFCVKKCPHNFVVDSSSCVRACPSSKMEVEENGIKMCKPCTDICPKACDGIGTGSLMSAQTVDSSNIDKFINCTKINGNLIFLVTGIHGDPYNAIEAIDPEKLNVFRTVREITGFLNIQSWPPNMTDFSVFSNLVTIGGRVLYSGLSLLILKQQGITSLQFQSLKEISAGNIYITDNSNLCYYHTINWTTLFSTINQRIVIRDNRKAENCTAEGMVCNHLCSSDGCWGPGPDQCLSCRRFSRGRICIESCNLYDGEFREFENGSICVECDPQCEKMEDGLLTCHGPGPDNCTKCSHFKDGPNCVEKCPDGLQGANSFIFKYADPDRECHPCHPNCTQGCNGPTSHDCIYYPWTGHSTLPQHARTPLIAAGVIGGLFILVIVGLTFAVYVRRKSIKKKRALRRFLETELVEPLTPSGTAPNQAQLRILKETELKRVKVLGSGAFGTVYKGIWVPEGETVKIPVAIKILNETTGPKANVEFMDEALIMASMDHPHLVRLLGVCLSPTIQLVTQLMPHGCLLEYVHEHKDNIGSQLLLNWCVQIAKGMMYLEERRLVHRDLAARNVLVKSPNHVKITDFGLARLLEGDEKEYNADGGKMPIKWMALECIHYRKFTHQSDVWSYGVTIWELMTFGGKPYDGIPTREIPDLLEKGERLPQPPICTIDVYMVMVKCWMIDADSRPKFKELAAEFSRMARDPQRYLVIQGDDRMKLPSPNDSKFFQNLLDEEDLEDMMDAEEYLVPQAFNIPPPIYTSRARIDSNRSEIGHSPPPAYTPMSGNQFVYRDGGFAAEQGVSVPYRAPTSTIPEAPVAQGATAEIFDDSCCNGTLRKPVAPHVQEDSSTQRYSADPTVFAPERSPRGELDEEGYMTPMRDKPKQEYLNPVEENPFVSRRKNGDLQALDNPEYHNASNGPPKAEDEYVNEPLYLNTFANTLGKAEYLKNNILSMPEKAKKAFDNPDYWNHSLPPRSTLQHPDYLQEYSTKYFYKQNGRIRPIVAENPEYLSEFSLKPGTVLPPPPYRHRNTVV
Chain of Receptor tyrosine-protein kinase erbB-2 (Homo sapiens) (P04626 whole entry): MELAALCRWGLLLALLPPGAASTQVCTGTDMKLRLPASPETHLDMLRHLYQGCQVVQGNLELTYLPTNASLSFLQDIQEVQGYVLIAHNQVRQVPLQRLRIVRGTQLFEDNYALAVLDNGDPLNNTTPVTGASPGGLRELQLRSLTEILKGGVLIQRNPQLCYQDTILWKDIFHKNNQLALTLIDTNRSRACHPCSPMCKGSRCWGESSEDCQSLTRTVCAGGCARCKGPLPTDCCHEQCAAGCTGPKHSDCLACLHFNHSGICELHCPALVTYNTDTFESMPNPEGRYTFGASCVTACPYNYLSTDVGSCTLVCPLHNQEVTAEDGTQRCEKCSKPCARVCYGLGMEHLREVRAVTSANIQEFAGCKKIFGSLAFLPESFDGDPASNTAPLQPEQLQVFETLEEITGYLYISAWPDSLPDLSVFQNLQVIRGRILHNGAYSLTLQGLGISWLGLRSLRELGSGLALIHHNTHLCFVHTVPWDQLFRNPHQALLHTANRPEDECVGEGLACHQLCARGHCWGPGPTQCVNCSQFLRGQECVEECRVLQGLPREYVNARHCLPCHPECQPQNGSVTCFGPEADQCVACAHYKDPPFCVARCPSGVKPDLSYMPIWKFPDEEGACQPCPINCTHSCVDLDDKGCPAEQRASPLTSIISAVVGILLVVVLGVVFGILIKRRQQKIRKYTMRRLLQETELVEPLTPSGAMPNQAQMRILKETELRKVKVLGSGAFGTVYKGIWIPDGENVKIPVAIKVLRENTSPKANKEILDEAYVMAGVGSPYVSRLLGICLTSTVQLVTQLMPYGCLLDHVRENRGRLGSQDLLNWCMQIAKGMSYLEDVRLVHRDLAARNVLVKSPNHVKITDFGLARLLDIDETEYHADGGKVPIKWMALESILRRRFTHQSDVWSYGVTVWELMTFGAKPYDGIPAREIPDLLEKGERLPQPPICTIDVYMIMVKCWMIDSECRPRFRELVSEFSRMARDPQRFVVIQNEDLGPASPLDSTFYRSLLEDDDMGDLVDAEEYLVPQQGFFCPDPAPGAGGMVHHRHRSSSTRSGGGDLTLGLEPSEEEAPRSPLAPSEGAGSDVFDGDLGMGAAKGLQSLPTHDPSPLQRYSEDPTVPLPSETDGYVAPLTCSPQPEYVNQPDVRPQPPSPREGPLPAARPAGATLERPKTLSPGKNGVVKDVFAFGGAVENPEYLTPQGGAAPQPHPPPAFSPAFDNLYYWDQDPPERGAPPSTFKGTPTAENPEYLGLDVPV

Row | Compound | inhibition [1] [%] | inhibition [2] [%] | inhibition [3] [%] | inhibition [4] [%] | inhibition [5] [%] | inhibition [6] [%] | inhibition [7] [%] | inhibition [8] [%] | inhibition [9] [%] | inhibition [10] [%] | inhibition [11] [%] | inhibition [12] [%] | inhibition [13] [%] | inhibition [14] [%] | inhibition [15] [%] | inhibition [16] [%] | inhibition [17] [%] | inhibition [18] [%] | inhibition [19] [%] | inhibition [20] [%]
1 | NS(=O)(=O)c1ccc(N/N=C2\C(=O)Nc3ccc4ncccc4c32)cc1 | 29.1 | 2.75 | -3.76 | 2.29 | 13.2 | 1.33 | -2.88 | 11.4 | 10.4 | 3.38 | 22.8 | 2.15 | 6.75 | 10.8 | 41 | 27.5 | 69.8 | 26.1 | 70.7 | -0.17
2 | COc1cc(Nc2nccc(Nc3ccc4c(C)n[nH]c4c3)n2)cc(OC)c1OC | 65.5 | 2.52 | 0.24 | 11.2 | 54.8 | -1.05 | 0.32 | 11.9 | 27.6 | 6.42 | 36.1 | 3.05 | 10.6 | 5.2 | 24.8 | 7.33 | 39.8 | 8.22 | 30.5 | 2.39
3 | CNC(=O)c1cccc(C#Cc2cncnc2Nc2ccc(OCc3cccc(F)c3)c(Cl)c2)c1 | 6.47 | 0.65 | 1.29 | -1.02 | 0.31 | -1.06 | 23.7 | 17.6 | 58.4 | 1.71 | 2.2 | 0.17 | 1.47 | -1.46 | 0.26 | 0.94 | 8.07 | 1.87 | – | 0.5
4 | O=C(Nc1n[nH]c2cc(-c3ccc(F)cc3)ccc12)C1CC1 | 7.07 | 5.69 | 1.87 | 1.47 | 2.87 | 1.75 | -0.76 | 6.81 | 11.6 | 5.3 | 1.55 | 1.98 | 2.43 | 3.72 | 5.84 | 1.37 | 3.08 | 4.83 | 3.2 | -1.21
5 | COC(=O)c1sc(-n2cnc3cc(OC)c(OC)cc32)cc1OCc1ccccc1C(F)(F)F | 10.3 | 7.34 | 6.47 | 2.86 | 3.16 | 3.29 | -2.49 | 8.62 | 11 | 1.07 | 4.19 | 3.47 | 3.74 | 3.22 | 12.9 | 3.5 | 23 | 6.13 | 13.9 | -3.87
6 | CS(=O)(=O)CCNCc1coc(-c2ccc3ncnc(Nc4ccc(OCc5ccccc5)cc4)c3c2)c1 | 7.45 | 3.83 | 4.34 | 2.88 | 4.04 | 6.1 | 59 | 55.3 | 94.1 | -0.6 | 1.36 | 2.79 | 3.78 | 3.21 | 2.53 | 3.27 | 4.29 | 5.11 | 3.99 | 4.22
7 | COc1ccc(-c2nn3ncccc3c2-c2ccnc(Nc3ccc4c(c3)OCCO4)n2)cc1 | 35 | 1.77 | 6.41 | -0.35 | 15.6 | 0.95 | 17.2 | 55.9 | 108 | 1.56 | 11.8 | 4.35 | 7.51 | -2.89 | 11.2 | 3.13 | 22.1 | 3.94 | 12.6 | 1.59
